The source of these data is PubChem BioAssay (NCATS).

Molecules are shown by their SMILES. Values without a mark were called inactive. Calls come from the whole dose curve; as a rule, active = well fitted curve in the direction sought with a large enough effect; inconclusive = small, poorly fitted or top-dose-only effect, or effect the other way, or another doubt; inactive = no such curve, though single readings can be large or run the other way.

Beta-2 adrenergic receptor (Homo sapiens), sequence (P07550 whole entry, looked up): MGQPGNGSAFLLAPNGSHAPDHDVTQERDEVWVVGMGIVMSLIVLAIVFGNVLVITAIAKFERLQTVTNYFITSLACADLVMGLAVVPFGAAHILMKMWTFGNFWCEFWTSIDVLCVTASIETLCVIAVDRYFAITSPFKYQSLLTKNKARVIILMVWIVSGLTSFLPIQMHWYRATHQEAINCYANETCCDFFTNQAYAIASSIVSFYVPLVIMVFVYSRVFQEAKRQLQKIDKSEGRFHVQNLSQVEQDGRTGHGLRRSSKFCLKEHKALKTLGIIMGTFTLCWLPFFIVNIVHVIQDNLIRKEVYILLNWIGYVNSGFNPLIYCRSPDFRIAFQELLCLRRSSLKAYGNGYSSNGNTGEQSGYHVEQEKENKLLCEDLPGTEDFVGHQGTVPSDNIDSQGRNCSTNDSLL

This assay has as its target Beta-2 adrenergic receptor (Homo sapiens) (UniProt P07550). Description: qHTS validation assay of beta-arrestin-biased ligands of beta2-adrenergic receptor (AID 485366). Note: 0% is about no effect. The settings on record: cell-based beta-arrestin recruitment to ADRB2, qHTS; series mostly up to 46.1 µM; activation: at the top concentration. An excerpt:
NIH Molecular Libraries Probe Production Network [MLPCN]
NIH Chemical Genomics Center [NCGC]
PI: Bryan Roth and Bob Lefkowitz
The concept of biased agonism is an emerging concept of molecular pharmacology which proposes that seven transmembrane receptors (7TMRs) or G protein-coupled receptors (GPCRs), exist in multiple signaling conformations and complexes and that ligands (either agonists or antagonists) can induce signaling biased responses for distinct signal transduction cascades.
Furthermore, accumulating evidence over the last decade has drawn attention to a novel function of beta-arrestins as signal transducers that scaffold various signaling molecules upon activation of 7TMRs. […] This beta-arrestin-biased signaling presumably leads to distinct physiological outcomes from those by G protein activation.
Additionally, the active receptor conformations which […] on this beta-arrestin signaling are likely different from those activating G protein signaling
The goal of this screening project will be to discover and optimize novel beta-arrestin-biased ligands for beta2-AR signaling. A luminescent cell-based assay for beta2-AR-mediated agonism, known as the Tango assay, has been validated in which ligand binding of a recombinant beta2-AR and subsequent recruitment of a recombinant beta-arrestin lead to the release of the transcriptional activator tTA, which upregulates transcription of a tTA-responsive luciferase gene. […] Compounds were screened as a concentration-titration series that ranged from 46 microM to 0.6 nM.
NCGC Assay Protocol Summary:
Tango cells were dispensed into white, solid, tissue-culture-treated 1536-well plates at 1500 cells/well in DMEM, containing 1% fetal bovine serum (FBS). Then, 23 nL of compounds or DMSO were delivered to each well using a pin tool. Plates were incubated at 37 degrees C, 5% CO2 for 18 hr. Then 2.5 uL luminescent substrate mix (in-house prepared: 150 mM Tris-Cl, pH 7.6, 3 mM MgCl2, 1% Triton X-100, 5 mM DTT, 0.5 mM CoA, 0.15 mM ATP, 0.44 mM D-luciferin, final concentrations) was added to each well. Plates were then incubated for 15 minutes at room temperature, and subsequently measured on a ViewLux plate reader for luminescent signal using a clear filter with a 10 second exposure and 2x binning. The %Activity was determined from the corrected luminescence values.
Concentration-response curves were fitted to the signals arising from the resulting luminescence. The concentration-effect curves were then classified based on curve quality (r2), response magnitude and degree of measured activity, and compounds were subsequently categorized based on their curve class.
Keywords: biased agonism, beta2-AR, beta-arrestin, GPCR, 7TMR, Tango, luminescence, MLSMR, MLPCN, NIH Roadmap, qHTS, NCGC
(Quantitative high-throughput screening tests each substance at several concentrations.)
For `C[C@H](N)Cc1cccc(C(F)(F)F)c1`, the “activation” value is 2.12%.

`COc1ccc(CNC(=O)/C=C/c2ccc3[nH]cc(CCN(C)C)c3c2)cc1`: the “activation” value is -0.144%.

For the molecule `COc1ccc2c(c1)c(CCN1CCOCC1)c(C)n2C(=O)c1cccc(Cl)c1Cl`, the “activation” value is -0.0858%.

As to `Ic1ccccc1CNC1C2CCN(CC2)C1C(c1ccccc1)c1ccccc1` (stereo not given), the “activation” value was -0.803%.

Turning to `C=CCN1CCC23c4c5ccc(O)c4O[C@H]2C(=O)CC[C@@]3(O)C1C5` (stereo not given in full), the “activation” value was 0.0059%.

Turning to `Oc1ccc2c3c1O[C@H]1c4oc5ccccc5c4C[C@@]4(O)C(C2)N(CC2CC2)CCC314` (stereo not given in full), the “activation” value was 1.24%.

Turning to `CC12NC(Cc3ccccc31)c1ccccc12` (stereo not given), the “activation” value is 0.649%.

With `NCC(O)c1cc(O)c(O)cc1F` (stereo not given), the “activation” value was 0.611%.

On to `CO[C@H]1CC=C2CCN3CCC4=C(CC(=O)OC4)[C@]23C1`, for which the “activation” value is -0.259%.

For the molecule `O=S1(=O)N(CCN2CC=C(c3c[nH]c4cc(F)ccc34)CC2)c2cccc3c2N1CCC3`, the “activation” value is 3.01%.

On to `CN(N=O)c1cc(O)ccc1O`, for which the “activation” value was -1.38%.

Regarding `CCCN(CCC)C1CCc2cccc(O)c2C1` (stereo not given), the “activation” value is 0.28%.

As for `CCCCCCCCCCCCCC(=O)O[C@@H]1[C@@H](C)[C@@]2(O)[C@@H](C=C(CO)C[C@@]3(O)C(=O)C(C)=C[C@@H]23)C2C(C)(C)[C@@]21OC(C)=O` (stereo not given in full), the “activation” value was -0.571%.

On to `CCCN1CC[C@@H]2c3cc(O)ccc3CC[C@@H]21`, for which the “activation” value was -0.119%.

As for `OC1CCCCC1N1CCC(c2ccccc2)CC1` (stereo not given), the “activation” value is 0.395%.

In the case of `COC(=O)N1CCN(C(=O)Cc2ccc(Cl)c(Cl)c2)C(CN2CCCC2)C1` (stereo not given), the “activation” value was -0.0175%.

As to `CCCN1CCC[C@@H](c2cccc(O)c2)C1`, the “activation” value was 0.0319%.

Take `NCC(CP(=O)(O)O)c1ccc(Cl)cc1` (stereo not given): the “activation” value is -0.218%.

For `C#CCN[C@H](C)Cc1ccccc1`, the “activation” value is 1.38%.

As for `CCS(=O)(=O)Nc1cccc(C(=C2CCCCC2)c2cnc[nH]2)c1`, the “activation” value was -0.294%.

With `N=C(N)c1ccc(CS(=O)(=O)F)cc1`, the “activation” value is 0.129%.

In the case of `NC(=O)c1cc(N2CC2)c([N+](=O)[O-])cc1[N+](=O)[O-]`, the “activation” value was 1.31%.

`CC(=O)OCC1=C(C(=O)O)N2C(=O)[C@@H](NC(=O)CCC[C@@H](N)C(=O)O)[C@H]2SC1`: the “activation” value is 0.496%.

In the case of `NNC(=O)c1ccc(O)cc1`, the “activation” value is 0.509%.

`N#CCCN`: the “activation” value is -1.01%.

On to `Cc1c2ccncc2c(C)c2c1[nH]c1ccccc12`, for which the “activation” value was -0.156%.

As for `Clc1ccc(N2CC3CCC(C2)N3)nn1`, the “activation” value is -0.573%.

For `COc1ccc2[nH]cc(CCN)c2c1`, the “activation” value is -0.377%.

As to `CCCN(CCC)CCc1c[nH]c2ccc(C(N)=O)cc12`, the “activation” value is -0.0189%.

Regarding `C[C@]12Cc3cn4c(nc3C=C1CCC1C2CC[C@@]2(C)[C@H]1CC[C@@]2(O)C#N)nc1ccccc14` (stereo not given in full), the “activation” value was 12.7%.

For `CC(N)c1cccc(Cl)c1Cl` (stereo not given), the “activation” value is 0.207%.

Consider `OCc1cnc[nH]1`, for which the “activation” value is 0.368%.

On to `COc1ccc2c(c1O)-c1cccc3c1[C@@H](C2)N(C)CC3`, for which the “activation” value is -0.151%.

For the molecule `NC(CCCCCP(=O)(O)O)C(=O)O` (stereo not given), the “activation” value is -0.0949%.

Take `COc1cc(CC(C)N)c(OC)cc1I` (stereo not given): the “activation” value is -0.312%.

As for `CC(=O)c1c(O)c(C)c(O)c(Cc2c(O)c3c(c(C(=O)/C=C/c4ccccc4)c2O)OC(C)(C)C=C3)c1O`, the “activation” value was 2.53%.

For the molecule `COc1ccc2[nH]c3c(c2c1)CCNC3`, the “activation” value is 0.0276%.

For `O=C(O)c1cc[c]([Hg][Cl])cc1`, the “activation” value was 0.124%.

On to `COc1ccc2c(c1)[C@@]13CCCC[C@H]1[C@@H](C2)NCC3`, for which the “activation” value was -0.339%.

On to `NCCCP(=O)(O)O`, for which the “activation” value was 0.265%.
